{"source": "PubChem BioAssay AID624263", "about": "(National Center for Advancing Translational Sciences (NCATS), 2012)", "note": "Out of some 410,000 compounds screened, about 820 (0.2%) were called active. Not shown: some 2% with an inconclusive outcome. For the sample, actives were picked, then their nearest neighbours and some compounds at random. A number with no mark means an inactive call. Calls follow the shape of the dose curve; as a rule, active = well fitted activation curve with a large enough effect; inconclusive = small, poorly fitted or top-dose-only effect; inactive = flat fitted curve, though single readings scatter; cell line not stated here. Potency is read from the fitted curve at half-maximal effect.", "data": [{"test": "A Quantitative High throughput Screen to Identify Chemical Modulators of PINK1 Expression; also: nearly all actives have a fitted effect of over 65% in size; as to activation (PINK1 increase): % of control where 0% means no effect", "conditions": "PINK1 immunofluorescence, high-content cytometry, 24 h; series mostly up to 76.6 µM; activation (PINK1 increase): at the top concentration", "text": "The overall goal of this project is to develop new tools for understanding and treating the mitochondrial basis for neurodegenerative disease such as Parkinson's disease (PD). The PINK1 campaign was developed from recent data pointing towards mitochondrial dysfunction as a major contributor to dopaminergic neuron loss. The discovery of PINK1/Parkin mediated mitophagy has highlighted the potential for mitochondrial quality control as a novel target for therapeutic intervention. […] A second aim of this project is the development of chemical probes to study the mechanics of mitochondrial quality control. As the PINK1/Parkin mitophagy pathway is a relative recent discovery, no specific chemical probes are available that modulate the process. Presently, only crude tools that cause nonspecific mitochondrial damage are available. To advance the understanding of mitophagy, specific, well characterized chemicals that target various steps of mitophagy regulation need to be developed. New chemical probes may have the ability to dynamically manipulate mitophagy in model organisms such as rodents and zebrafish, advancing our understanding of the process in development and disease. This HTS campaign seeks to discover an activator of PINK1 expression by modulation at the level of post-translational processing.\nThe PINK1 assay determines the amount and localization of PINK1 protein in a cell using a combination of immunofluorescence and cell staining. The goal of the assay is to determine small molecules that can increase the expression of Pink1 on or inside the cell's mitochondria (ideally without mitochondrial depolarization) using a stable cell line. Since PINK1 protein is rapidly degraded in un-perturbed cells, compounds that induce the enhancement of PINK1 protein expression are identified by determining PINK1 immunofluorescence in conjunction with a mitochondrial, cell, and nuclear marker post fixation. To facilitate rapid high content screening, the primary assay is run in a decision-based HTS mode where compound titration data collected by laser-scanning microplate cytometers is processed and only promising compound series are passed off for high content drill down.\n1 Add cells to black, clear-bottom, low-base 1536-well plates 6 uL (250 cells/well)\n2 Incubate in TC incubator (12 hours)\n3 Pin compounds or DMSO controls 23 nL (5 concentrations per compound set)\n4 Dispense CCCP to control columns\n5 Incubate in TC incubator 24 hours\n6 Aspirate media and fix cells (5 uL of fixative containing nuclear dye)\n7 Incubate 15 minutes at RT\n8 Wash in PBSTween (12 uL/well)\n9 Wash in PBSTriton (12 uL/well)\n10 Aspirate wash and add Blocking buffer (4 uL/well)\n12 Aspirate block and add primary antibodies 3.5 (uL/well)\n13 Incubate 12 hours at 10 degrees C\n14 Wash in PBSTween-20 two times (12 uL/well)\n15 Aspirate wash and add secondary antibodies (12 uL/well)\n17 Wash in PBSTween (12 uL/well)\n18 Wash in PBSTween with cell stain (12 uL/well)\n19 Read plates on Acumen EX3 and determine Wells2Cells coordinates", "units": {"activation (PINK1 increase)": "%"}, "values": [{"smiles": "CN1CCCCCC1C(=O)NCCN1Cc2ccccc2OC(c2ccsc2)C1", "note": "(centres undefined)", "activation (PINK1 increase)": -0.383}, {"smiles": "O=C(NCCN1CCOCC1)c1cnn(-c2nccc(-c3cccs3)n2)c1C1CC1", "activation (PINK1 increase)": 1.85}, {"smiles": "CCN(CC)/[N+]([O-])=N/OCOC(=O)Cc1c(C)n(C(=O)c2ccc(Cl)cc2)c2ccc(OC)cc12", "activation (PINK1 increase)": -1.4}, {"smiles": "CN1CCN(/[N+]([O-])=N/Oc2ccc([N+](=O)[O-])cc2[N+](=O)[O-])CC1", "activation (PINK1 increase)": -0.224}, {"smiles": "COC(=O)c1c(OCc2ccc(F)cc2)cc(=O)n2c1CCN(Cc1ccc3cccnc3c1)CC2", "activation (PINK1 increase)": 0.408}, {"smiles": "CCC(=O)Nc1cccc(NC(=O)CSc2nnc(-c3ccc(NS(C)(=O)=O)cc3)n2C)c1", "activation (PINK1 increase)": -1.24}, {"smiles": "C/C=C/NNC(=O)Cc1ccc(OC)cc1", "activation (PINK1 increase)": 7.35}, {"smiles": "Cc1ccnc(SCC(=O)Nc2cccc(S(=O)(=O)N3CCOCC3)c2)n1", "activation (PINK1 increase)": 1.18}, {"smiles": "Cc1oc(-c2cccc(NC(=O)c3ccccc3)c2)nc1CNC(=O)c1cnc2ccccn2c1=O", "activation (PINK1 increase)": 0.787}, {"smiles": "COc1ccc2c(c1)NC(=O)C2CC(=O)N1CCOc2c(cc(-c3cnc4ccccc4c3)cc2OC)C1", "note": "(centres undefined)", "activation (PINK1 increase)": 1.57}, {"smiles": "CC(C)(C)C1CCC(NC(=O)c2cnn3c2NC(=C2CC2)C=C3C(F)F)CC1", "note": "(centres undefined)", "activation (PINK1 increase)": -0.21}, {"smiles": "Cc1ccc(-c2ccnc(-n3ncc(C(=O)N(C)Cc4cccc5ncccc45)c3C3CC3)n2)o1", "activation (PINK1 increase)": 0.511}, {"smiles": "COc1ccccc1-c1ccnc(-n2ncc(C(=O)NCCc3ccncc3)c2C)n1", "activation (PINK1 increase)": 1.69}, {"smiles": "CCC1CN(CCNC(=O)c2cccc(C)n2)Cc2cc(OC)ccc2O1", "note": "(centres undefined)", "activation (PINK1 increase)": 0.509}, {"smiles": "CCCCN(C)S(=O)(=O)c1ccc(C(=O)Nc2sc3c(c2C(N)=O)CC(C)(C)NC3(C)C)cc1", "activation (PINK1 increase)": -2.36}, {"smiles": "O=C1NC(CC(=O)N2CCC(n3c(C4CCC4)nc4cccnc43)CC2)c2ccccc21", "note": "(centres undefined)", "activation (PINK1 increase)": -0.132}, {"smiles": "CCN1CC=C2C(C#N)=C(N)C(C#N)(C#N)[C@H](c3ccoc3)[C@H]2C1", "Potency": "39.8 µM (active)"}, {"smiles": "Cc1ccc(-c2ccc(C(=O)N3CCc4nnc(CNC(=O)c5ccccc5)n4CC3)cc2)cc1", "activation (PINK1 increase)": 0.715}, {"smiles": "Cc1c(C(=O)NCC2CCCN(C)C2)cnn1-c1nccc(-c2ccco2)n1", "note": "(centres undefined)", "activation (PINK1 increase)": 0.569}, {"smiles": "CC(C)(C)c1ccc(C(=O)C[n+]2cccc3cc(Cl)ccc32)cc1", "activation (PINK1 increase)": 5.06}, {"smiles": "O=[N+]([O-])c1ccc(O)c(/C=N/Nc2ccccc2[N+](=O)[O-])c1", "Potency": "20 µM (active)"}, {"smiles": "Cc1cc(-c2ccnc(-n3ncc(C(=O)NC(C)(C)CO)c3C3CC3)n2)c(C)s1", "activation (PINK1 increase)": 0.0821}, {"smiles": "N#Cc1cccc(-c2ccc3ncnc(NCc4cccs4)c3c2)c1", "activation (PINK1 increase)": -0.262}, {"smiles": "CN(C)c1ccc(/C=C2\\C=Cc3ccccc32)cc1Br", "activation (PINK1 increase)": 2.66}, {"smiles": "O=C(CNc1cccc(S(=O)(=O)N2CCCCC2)c1)Nc1ccccc1F", "activation (PINK1 increase)": 0.781}, {"smiles": "COc1c2c(cc3occ(-c4ccc5c(c4)OCO5)c(=O)c13)OC(C)(C)C=C2", "activation (PINK1 increase)": 1.47}, {"smiles": "CCN(CC)c1ccc(/C=C/c2c(C)cnc3ccc(C)cc23)cc1", "activation (PINK1 increase)": 3.71}, {"smiles": "COCC1CCCN(Cc2ccc3c(c2)CN(C(=O)c2ccnn2C)CCO3)C1", "note": "(centres undefined)", "activation (PINK1 increase)": 0.143}, {"smiles": "COc1cc(=O)n2c(c1C(=O)NC(C)c1ccco1)CCN(C(=O)c1cn3ccc(C)cc3n1)CC2", "note": "(centres undefined)", "activation (PINK1 increase)": 0.949}, {"smiles": "C=CCSc1nsc(NC(=O)Nc2cccc(C(C)=O)c2)n1", "Potency": "15.8 µM (active)"}, {"smiles": "Cc1cnc(C)c(-c2cc(F)c3c(c2)CC(CNC(=O)c2cccc(Cn4cccn4)c2)O3)n1", "note": "(centres undefined)", "activation (PINK1 increase)": 0.0853}, {"smiles": "CCCc1cc(=S)n2c([nH]c3ccccc32)c1C#N", "Potency": "28.2 µM (active)"}, {"smiles": "COCc1c(C(=O)NC2CCCCC2)cnn1-c1nccc(-c2ccccc2OC)n1", "activation (PINK1 increase)": 0.512}, {"smiles": "COc1cc2nc(N3CCCN(C)CC3)nc(NC(C)C)c2cc1OC", "activation (PINK1 increase)": 2.45}, {"smiles": "O=C(CNS(=O)(=O)c1ccc2ccccc2c1)Nc1ccc(F)c(F)c1F", "activation (PINK1 increase)": 6.76}, {"smiles": "COCCCNC(=O)/C(C#N)=C/c1c(N2CCCCCC2)nc2ccccn2c1=O", "activation (PINK1 increase)": 0.655}, {"smiles": "CC(=O)c1cccc(NC(=O)CSc2nc3c(c(=O)[nH]2)CCC3)c1", "activation (PINK1 increase)": 1.26}, {"smiles": "Cc1[nH]c2c(C(=O)NCC3Cc4cccc(-c5cccnc5)c4O3)cccc2c1C", "note": "(centres undefined)", "activation (PINK1 increase)": 1.19}, {"smiles": "COc1ccc(C(F)(F)F)cc1NC(=O)c1sc2nc(-c3cccs3)ccc2c1N", "activation (PINK1 increase)": 16.7}, {"smiles": "COc1ccc(/C=C/c2ccccn2)cc1OC", "activation (PINK1 increase)": 1.64}, {"smiles": "CCc1ccc2c(c1)cc(CN(C(=S)Nc1ccccc1Cl)C1CC1)c1nnnn12", "Potency": "12.6 µM (active)"}, {"smiles": "COCC(=O)Nc1cc(C(=O)N2CCCC(c3ccccc3)CC2)c2c(c1)nc(-c1ccncc1)n2C", "note": "(centres undefined)", "activation (PINK1 increase)": -0.433}, {"smiles": "Cc1ccc(CNC(=O)Nc2nnc([C@H]3C[C@H](O)[C@@H](CO)O3)s2)cc1", "activation (PINK1 increase)": -0.0573}, {"smiles": "O=C(Nc1ncc([N+](=O)[O-])s1)C1COc2ccccc2O1", "note": "(centres undefined)", "Potency": "44.7 µM (active)"}, {"smiles": "O=c1c2ccccc2nc2n1C1(CCCCC1)Cc1ccccc1-2", "Potency": "4.47 µM (active)"}, {"smiles": "COc1ccc2c(c1)c(=Cc1ccc(N(C)C)cc1)c1cc(-c3ccccc3)[n+](C)n12", "activation (PINK1 increase)": -1.26}, {"smiles": "COc1ccc(-n2c(CNC(=O)c3cc(C(F)(F)F)ccc3Cl)nnc2SC)cc1", "activation (PINK1 increase)": -0.22}, {"smiles": "COC(=O)[C@@H]1C[C@H](NC(=O)c2ccccc2C(F)(F)F)CN1Cc1cccc(O)c1", "activation (PINK1 increase)": 0.0682}, {"smiles": "CC1(C(=O)NCCc2c[nH]c3ccccc23)C=CC2(CCCCC2)N1C(=O)c1ccccc1", "note": "(centres undefined)", "activation (PINK1 increase)": -0.269}]}]}
